From PubChem BioAssay
Most compounds without a hit are left out; they make up all but 0.9% or so of the library.
PPARg SRC2 recr: agonists of SRC-2 recruitment by human PPARgamma; PPARgamma LBD-SRC-2 recruitment, biochemical; 0.34% of 200,000 active; activation, % at 8 µM; in the data active = activation above about 22%;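 also: 0% = vehicle and 100% = reference agonist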
Target sequence (P37231 whole entry, looked up, the tested form may be a part): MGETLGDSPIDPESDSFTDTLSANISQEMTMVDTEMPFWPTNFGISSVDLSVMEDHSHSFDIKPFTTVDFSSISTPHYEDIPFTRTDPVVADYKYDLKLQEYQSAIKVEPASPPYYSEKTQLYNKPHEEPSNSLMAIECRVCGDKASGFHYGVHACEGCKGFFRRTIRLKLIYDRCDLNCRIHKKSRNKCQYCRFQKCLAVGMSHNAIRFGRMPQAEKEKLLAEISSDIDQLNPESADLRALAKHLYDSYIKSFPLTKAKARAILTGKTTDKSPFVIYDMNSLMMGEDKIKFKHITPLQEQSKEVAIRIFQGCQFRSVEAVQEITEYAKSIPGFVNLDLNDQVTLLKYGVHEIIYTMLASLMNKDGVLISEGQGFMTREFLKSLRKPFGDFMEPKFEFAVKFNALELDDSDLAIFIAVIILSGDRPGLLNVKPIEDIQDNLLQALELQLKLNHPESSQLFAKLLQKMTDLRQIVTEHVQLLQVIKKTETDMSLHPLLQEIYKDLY
PPARg SRC1 recr: PPARgamma-driven SRC-1 recruitment agonism; activation, % at 8 µM; PPARgamma-SRC-1 coactivator recruitment biochemical assay; AID 631; 0.41% of 200,000 active; in the data active = activation above about 19%;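 also: 0% = DMSO and 100% = reference agonist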
PPARg SRC3 recr: agonists of human PPARgamma SRC-3 coactivator recruitment. P37231. biochemical PPARgamma/SRC-3 coactivator recruitment assay. activation, % at 8 µM. 0.26% of 200,000 active. AID 731; in the data active = activation above about 23%;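 also: 0% = DMSO and 100% = reference agonist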
SRC1 TRFRET art: flags TR-FRET format artefacts in PPARgamma SRC-1 recruitment agonist screen; TR-FRET detection artefact counter-screen, emission ratio; stronger effect = higher value; TR-FRET ratio at 8 µM; 0.34% of 99,000 active; in the data active = TR-FRET ratio above about 2300
SRC3 TRFRET art: counter-screen for PPARgamma SRC-3 recruitment agonists: TR-FRET artefact; 0.39% of 99,000 active; AID 1048; TR-FRET ratio at 8 µM; PPARgamma/SRC-3 format; stronger effect = higher value
SRC2 TRFRET art: TR-FRET artefact, counter-screen to PPARgamma/SRC-2 agonist assay | stronger effect = higher value | TR-FRET ratio at 8 µM | 0.4% of 200,000 active | AID 1049
The depositor's hits bear a star; . = no result shown. Rule as the data show it, unless noted: active = TR-FRET ratio above about 2000; inactive = the rest.

SMILES	PPARg SRC2 recr	PPARg SRC1 recr	PPARg SRC3 recr	SRC1 TRFRET art	SRC3 TRFRET art	SRC2 TRFRET art
CCOc1ccc(/C=N/O)cc1	-3	-3	2	.	.	1443
CCO[C@@H]1OC(C(=O)N2CCN(Cc3ccc4c(c3)OCO4)CC2)=C[C@H](c2csc3ccccc23)[C@H]1CCCO	23*	9	6	2146	1578	1593
CN(Cc1ccc(OC(F)F)cc1)Cc1nc2c(Br)cc(Br)cc2c(=O)[nH]1	10	14	7	2212	2068*	1842
Clc1ncc(Cn2cccn2)s1	-3	0	5	1805	1485	1472
COc1cc(CO)cc(Br)c1OCC(=O)Nc1cccc2ccccc12	10	9	7	1672	1383	1699
CC(C)NC(=O)COC(=O)c1cccc(NS(=O)(=O)/C=C/c2ccccc2)c1	22*	-2	3	1751	1709	1606
CC(C)c1nnc(NC(=O)c2cccc(NC(=O)C(F)(F)F)c2)s1	7	4	4	1816	1623	1976*
COC(=O)CSc1nnc2n1C(C)(C)Cc1ccccc1-2	3	11	-10	.	.	1643
COc1ccc(-c2cc(C(F)(F)F)n3ncc(C(=O)Nc4c(C)n(C)n(-c5ccccc5)c4=O)c3n2)cc1	1	-1	0	1714	1460	1473
Cc1onc(-c2c(F)cccc2Cl)c1C(=O)Nc1nnc(C2CC2)s1	8	7	7	.	.	1619
Cc1cc2cc(CNC(=S)Nc3ccc(OC(F)F)cc3)ccc2n1C	11	11	5	2282	2435*	2063*
Cc1nn(CCCC(=O)Nc2c(F)cc(F)cc2Br)c(C)c1[N+](=O)[O-]	8	2	0	1889	1736	1591
O=C(CSc1nnc(-c2ccc(F)cc2)c2ccccc12)Nc1ccccc1	6	11	8	2120	2080*	1768
CCN1/C(=C/C=C/C=C/c2sc3ccccc3[n+]2CC)Sc2ccccc21	541*	448*	339*	14504*	13609*	10856*
CC(=O)Nc1c(O)nc(SCC(=O)Nc2cccc(C)c2)[nH]c1=O	0	-1	2	.	.	1625
O=C(NCc1ccccc1Cl)c1ccc2nc[nH]c2c1	7	-2	-3	2046	1501	1449
CC(c1ccccc1)C1CC(=O)N(Cc2ccccc2)C1=O (stereo unspecified)	3	2	4	1620	1638	1409
CS(=O)(=O)N(CC(=O)NCc1ccncc1)Cc1ccc(Cl)cc1	5	-5	28*	.	.	1331
COc1ccc(C2(C)NC(=O)N(CC(=O)Nc3ccc(-c4nc5ccc(C)cc5s4)cc3)C2=O)cc1 (stereo unspecified)	4	6	0	2469*	2403*	1907
Cc1ccc2nc(-c3ccc(NC(=O)CCS(=O)(=O)c4ccccc4)cc3)sc2c1	3	4	3	1675	2301*	1685
Cc1ccc2nc(-c3ccc(NC(=S)NCCC(C)C)cc3)sc2c1	41*	14	21	.	.	1682
C=CCn1c(=O)c2ccccc2n2c(SCc3nc(N)nc(Nc4ccccc4C)n3)nnc12	5	22*	8	.	.	1648
Cc1c(NC(=O)CS(=O)(=O)c2ccccc2)c(=O)n(-c2ccccc2)n1C	4	-3	-7	1628	1542	1424
CC(C)C(=O)N1C2CCC1CC(O)(c1ccc(F)cc1)C2 (stereo unspecified)	-4	-1	48*	.	.	1527
COc1cc(CC(=O)N(c2ccccc2)c2nc(C)cs2)cc(OC)c1OC	1	14	5	2053	1697	1784
SMILES	PPARg SRC2 recr	PPARg SRC1 recr	PPARg SRC3 recr	SRC1 TRFRET art	SRC3 TRFRET art	SRC2 TRFRET art
CC(C)NC(=O)NC(=O)COC(=O)c1ccccc1F	7	0	3	1701	1341	1407
CC(C)(C)c1ccc(/C=C2\SC(=O)N(CCNC(=O)c3cccc(S(=O)(=O)N4CCOCC4)c3)C2=O)cc1	8	6	4	1944	1645	1545
CCOC(=O)C1C(=O)NC(SC)=C(C#N)C1c1ccccc1F (stereo unspecified)	5	10	1	1865	1639	1568
O=C(COC(=O)c1cc[n+]([O-])cc1)Nc1ccc(F)c([N+](=O)[O-])c1	-4	-8	-3	1508	1425	1522
CCS(=O)(=O)Nc1ccc(-c2nnc(SCC(=O)c3cccc(OC)c3)o2)cc1	7	6	2	.	.	1712
Cc1ccc(C(=O)NCCc2ccc(S(=O)(=O)N3CCCC3)cc2)cc1	0	4	0	1940	1782	1639
Cc1ccc(-c2cc(-c3ccccc3)c(C#N)c(Br)n2)cc1	-2	56*	-1	3299*	1644	1632
